Laboratory results published in paper PMC9911399, “Two distinct binding modes provide the RNA-binding protein RbFox with extraordinary sequence specificity”.
Substitutions are numbered along the chain they refer to; changes in the protein carry UniProt numbers. Over roughly 16,000 sequences, “ka relative to ugcaugu” has its median near 0.0091; the highest 2% begin near 0.032. This is one part of a sample in which the highest values are shown more often than they occur.

T1: RBFOX1 RRM (Homo sapiens, UniProt Q9NWB1 109-208)
T1 sequence: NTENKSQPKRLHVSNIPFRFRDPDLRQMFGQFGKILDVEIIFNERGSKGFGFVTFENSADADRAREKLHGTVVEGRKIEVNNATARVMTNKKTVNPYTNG

B1: GACGAUG (DNA:RNA)
RNA: GGGAGACCGGAAUUCAGAUUGUCCGACGAUGUUAAAUCCCGUCGUAGCCACCA
DNA 1: CAATCTGAATTCCGGTCTCCC
DNA 2: TGGTGGCTACGACGGGATT
B2: AAAUAUU (DNA:RNA)
RNA: B1 RNA with G25A, C27A, G28U, G31U
DNA 1: CAATCTGAATTCCGGTCTCCC
DNA 2: TGGTGGCTACGACGGGATT
B3: CUUGAAA (DNA:RNA)
RNA: B1 RNA with G25C, A26U, C27U, U30A, G31A
DNA 1: CAATCTGAATTCCGGTCTCCC
DNA 2: TGGTGGCTACGACGGGATT
B4: CGUUCGG (DNA:RNA)
RNA: B1 RNA with G25C, A26G, C27U, G28U, A29C, U30G
DNA 1: CAATCTGAATTCCGGTCTCCC
DNA 2: TGGTGGCTACGACGGGATT
B5: UUGCUCG (DNA:RNA)
RNA: B1 RNA with G25U, A26U, C27G, G28C, A29U, U30C
DNA 1: CAATCTGAATTCCGGTCTCCC
DNA 2: TGGTGGCTACGACGGGATT
B6: UCCGUGC (DNA:RNA)
RNA: B1 RNA with G25U, A26C, A29U, U30G, G31C
DNA 1: CAATCTGAATTCCGGTCTCCC
DNA 2: TGGTGGCTACGACGGGATT
B7: GUCGUGC (DNA:RNA)
RNA: B1 RNA with A26U, A29U, U30G, G31C
DNA 1: CAATCTGAATTCCGGTCTCCC
DNA 2: TGGTGGCTACGACGGGATT
B8: UGCUUAU (DNA:RNA)
RNA: B1 RNA with G25U, A26G, G28U, A29U, U30A, G31U
DNA 1: CAATCTGAATTCCGGTCTCCC
DNA 2: TGGTGGCTACGACGGGATT
B9: UUGCCCG (DNA:RNA)
RNA: B1 RNA with G25U, A26U, C27G, G28C, A29C, U30C
DNA 1: CAATCTGAATTCCGGTCTCCC
DNA 2: TGGTGGCTACGACGGGATT
B10: UCCUGCU (DNA:RNA)
RNA: B1 RNA with G25U, A26C, G28U, A29G, U30C, G31U
DNA 1: CAATCTGAATTCCGGTCTCCC
DNA 2: TGGTGGCTACGACGGGATT
B11: UUGGUGC (DNA:RNA)
RNA: B1 RNA with G25U, A26U, C27G, A29U, U30G, G31C
DNA 1: CAATCTGAATTCCGGTCTCCC
DNA 2: TGGTGGCTACGACGGGATT
B12: UGCUUGG (DNA:RNA)
RNA: B1 RNA with G25U, A26G, G28U, A29U, U30G
DNA 1: CAATCTGAATTCCGGTCTCCC
DNA 2: TGGTGGCTACGACGGGATT
B13: GUGCUUG (DNA:RNA)
RNA: B1 RNA with A26U, C27G, G28C, A29U
DNA 1: CAATCTGAATTCCGGTCTCCC
DNA 2: TGGTGGCTACGACGGGATT
B14: UGCUUGU (DNA:RNA)
RNA: B1 RNA with G25U, A26G, G28U, A29U, U30G, G31U
DNA 1: CAATCTGAATTCCGGTCTCCC
DNA 2: TGGTGGCTACGACGGGATT
B15: UGAUUGG (DNA:RNA)
RNA: B1 RNA with G25U, A26G, C27A, G28U, A29U, U30G
DNA 1: CAATCTGAATTCCGGTCTCCC
DNA 2: TGGTGGCTACGACGGGATT
B16: UUGCUCC (DNA:RNA)
RNA: GGGAGACCGGAAUUCAGAUUGUCCUUGCUCCUUAAAUCCCGUCGUAGCCACCA
DNA 1: CAATCTGAATTCCGGTCTCCC
DNA 2: TGGTGGCTACGACGGGATT

What follows are binders tested against T1, RBFOX1 RRM (assay: EMSA; HiTS-Eq, 1 nM pool, 10 min; buffer printed only for the single-RNA assays: 10 mM Tris pH 7.5, 150 mM NaCl, 3.4 mM EDTA, 0.001% NP-40, 30 C). Details: tags: His6 N-terminal (pET28a); label: 5' 32P.
Method in brief: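 Purified RbFox RRM (wild type or mutant) was equilibrated for 10 min in 50 µL with 1 nM of a 5′-radiolabelled pool of RNA with 7 randomized nucleotides, its flanks annealed to DNA oligonucleotides, across increasing protein concentrations. Free RNA was separated by 8% native PAGE, excised, reverse-transcribed, PCR-barcoded and sequenced on an Illumina HiSeq 2500. Relative association constants came from read-count changes of each variant against the control reaction, normalised to the cognate motif.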

Row | Binder | binding signal
1 | B1 | 0.0266 KA relative to UGCAUGU
2 | B2 | 0.00092 KA relative to UGCAUGU
3 | B3 | 0.00785 KA relative to UGCAUGU
4 | B4 | 0.0132 KA relative to UGCAUGU
5 | B5 | 0.0477 KA relative to UGCAUGU
6 | B6 | 0.0168 KA relative to UGCAUGU
7 | B7 | 0.0206 KA relative to UGCAUGU
8 | B8 | 0.0138 KA relative to UGCAUGU
9 | B9 | 0.0225 KA relative to UGCAUGU
10 | B10 | 0.0144 KA relative to UGCAUGU
11 | B11 | 0.0277 KA relative to UGCAUGU
12 | B12 | 0.0481 KA relative to UGCAUGU
13 | B13 | 0.053 KA relative to UGCAUGU
14 | B14 | 0.0532 KA relative to UGCAUGU
15 | B15 | 0.0223 KA relative to UGCAUGU
16 | B16 | 0.0158 KA relative to UGCAUGU
